Laboratory results: PubChem BioAssay AID504845 (National Center for Advancing Translational Sciences (NCATS), 2011)
Several values for one entry are separate records, joined by “and”; a condition that tells them apart may be missing. Equal entries are not always repeated. About 150 (0.038%) of roughly 390,000 compounds were called active. Where a call stands in place of a potency, no number is given. Inconclusive results (about 3%) are left out. The call rests on the fitted dose curve; in most records, active means well fitted inhibition curve with a large enough effect; inconclusive means small, poorly fitted or top-dose-only effect; inactive means no such curve, though single readings can be large or run the other way. Many of the other results were omitted from the sample, so actives are more common in it than they were. The source holds several records for some structures; these can differ, active in one and inactive in another.

Molecular target: Regulator of G-protein signaling 4 (Homo sapiens) (UniProt P49798)
Test: Inhibitors of Regulator of G Protein Signaling (RGS) 4: qHTS; further: nearly all actives have a fitted effect of over 75% in size
Conditions: Transcreener GDP fluorescence polarization, RGS4-accelerated GTP hydrolysis; series mostly up to 114 µM
Source text: G-protein-coupled receptors (GPCRs) are well-established targets for drug discovery and development. Members of the "regulator of G-protein signaling" (RGS)-protein superfamily have recently emerged as critical modulators of specific GPCR signaling pathways. […] Combining specific RGS domain inhibitors with existing GPCR agonists should potentiate cellular responses and could also increase the specificity of action of existing therapeutics. Small molecule modulators of RGS domain activity should also have clinical utility in inhibiting or potentiating the actions of endogenous GPCR agonists. In particular, the diversity of RGS proteins with highly localized and dynamically regulated distributions in the human brain makes this family of proteins attractive targets for pharmacotherapy of central nervous system (CNS) disorders such as Parkinson's disease, schizophrenia, and anxiety.
This assay was used to screen the NIH Molecular Libraries Small Molecule Repository (MLSMR) in order to identify a small molecule that inhibits RGS4.
NIH Chemical Genomics Center [NCGC]
NIH Molecular Libraries Probe Centers Network [MLPCN]
Assay Submitter (PI): David Siderovski, University of North Carolina Chapel Hill (School of Medicine)
Two microliters of 500nM (2x working concentration) is dispensed into black medium-binding solid-bottom Kalypsys plates. Then with the Kalypsys pintool 23nl of control and compounds are transferred; the control compound is […] CCG-4986 (working concentration). After a 10 minute incubation at room temperature 2ul of antibody is added with the Kalypsys dispenser; (-)RGS4/Transcreener GDP solution in columns 3 and 4 which consisted of 10nM (2x working concentration) Alexa633, 20uM GTP, and 20 ug/ml GDP antibody and (+)RGS4/Transcreener GDP solution in columns 1,2, and 5 to 48 which consists of 900nM RGS4 (2x working concentration), 10nM Alexa633, 20 ug/ml GDP antibody. The plate is centrifuged at 1000 RPM for 15 seconds to remove any possible bubbles and then incubated for 5 minutes at ambient room temperature. An initial fluorescent polarization read (620 nm/688 nm) is performed on the Envision before the plate is incubated for 90 minutes at 30 deg C at a relative humidity of 80%. The plate is once more centrifuged at 1000 RPM for 15 seconds and another Envision fluorescent polarization (620 nm/688 nm) read is carried out.
Potency means the concentration at half of the fitted maximal effect.

Regulator of G-protein signaling 4 (Homo sapiens), sequence (P49798 whole entry, looked up): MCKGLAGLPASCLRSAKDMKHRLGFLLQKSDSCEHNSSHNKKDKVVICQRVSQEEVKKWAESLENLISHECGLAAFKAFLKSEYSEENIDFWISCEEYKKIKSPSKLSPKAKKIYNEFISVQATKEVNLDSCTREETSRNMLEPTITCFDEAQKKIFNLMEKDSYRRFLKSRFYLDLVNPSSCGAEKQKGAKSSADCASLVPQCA

Row | SMILES | Potency
1 | Cn1c(=O)c2c(nc(SCC(=O)Nc3ccc(F)cc3)n2Cc2ccccc2)n(C)c1=O | inactive
2 | Cc1cc2c(cc3c(SCc4cccc(Cl)c4)nnc(C)n32)o1 | inactive
3 | CCc1ccc(CN(Cc2ccco2)C(=O)c2ccccc2Cl)cc1 | inactive
4 | CCOc1ccc(NC(=O)CSc2nnc3c(n2)[nH]c2ccc(S(=O)(=O)N4CCOCC4)cc23)cc1 | inactive
5 | O=C(NCCCO)c1nn(-c2ccc(Cl)cc2)nc1CO | inactive
6 | Cc1ccc(C)n1-c1nnc(N2CCC(C(=O)NCc3ccccc3Cl)CC2)s1 | inactive
7 | CCn1c(CN2CCC(C)CC2)nc2cc(NC(=O)c3ccccc3[N+](=O)[O-])ccc21 | inactive
8 | C#CCCCCCCCCCCCCCCCC(=O)O | inactive
9 | CCCCC/C=C\CC1OC1CCCCCCCC(=O)O (stereo not drawn) | 37.7 µM (active)
10 | Cc1ccc(Nc2nnc(-c3ccc(C)c(S(=O)(=O)N4CCCCC4)c3)c3ccccc23)cc1 | inactive
11 | CC(N)(C(=O)O)c1ccc(-c2nn[nH]n2)cc1 (stereo not drawn) | inactive
12 | CCC1=Nc2cc(C(=O)NCC(C)c3ccccc3)ccc2Sc2ccc(C)cc21 (stereo not drawn) | inactive
13 | COC(=O)c1ccc(C2C(C(=O)Nc3ccccc3)=C(C)Nc3nc4ccccc4n32)cc1 (stereo not drawn) | inactive
14 | COc1ccc(NC(=O)c2ccc3nc(C(C)C)oc3c2)cc1OC | inactive
15 | CC1CCCN(S(=O)(=O)c2ccc3[nH]c(=O)cc(C(=O)NCCc4ccc(Cl)cc4)c3c2)C1 (stereo not drawn) | inactive
16 | Cc1c(C(=O)NCc2ccccc2Br)oc2ccc3c(c12)C(=O)CC(C)(C)O3 | inactive
17 | Cn1c(=O)c2c(n3c4ccccc4nc13)NC(=O)CC2c1cccc(Cl)c1 (stereo not drawn) | inactive
18 | COc1ccc(OC)c(NC(=O)CSC2=Nc3ccccc3C3=NC(CC(=O)NCc4ccc(F)cc4)C(=O)N23)c1 (stereo not drawn) | inactive
19 | CCc1ccc(NC(=O)CSc2nc3c([nH]c4ccccc43)c(=O)n2-c2cccc(OC)c2)cc1 | inactive
20 | C=CCCN(C(Cc1ccccc1)C(=O)OC)S(=O)(=O)c1cc(Br)ccc1Br (stereo not drawn) | inactive
21 | COc1ccc(Cn2c(=O)[nH]c3cc(C(=O)N4CCN(C(=O)c5ccco5)CC4)ccc3c2=O)cc1 | inactive
22 | Cc1ccc(NC(=O)c2cccc(N(C)C)c2)cc1NC(=O)c1ccc(O)cc1 | inactive
23 | COc1ccc(OC)c(-n2nnc(-c3nc(-c4cc(OC)c(OC)c(OC)c4)no3)c2C)c1 | inactive
24 | CCOC(=O)c1ccc(NC(=O)Cn2c(=O)n(-c3ccc(C)cc3)c(=O)c3c2cnn3C)cc1 | inactive
25 | C/C=C1\C2C=C(C)CC1(N)c1ccc(=O)[nH]c1C2 (stereo not drawn) | inactive

Row | SMILES | Potency
26 | Cc1ccccc1CNC(=O)c1cccc(NC(=O)c2nsc3ccccc23)c1 | inactive
27 | O=C(CSc1nccn1-c1ccc(F)cc1)Nc1cccc2ccccc12 | inactive
28 | Cc1ccc(NC(=O)CCCn2c(=O)c3cccn3c3ccccc32)cc1Cl | inactive
29 | Cc1ccc(SCC(CC(C)C)N2CCN(CCc3ccccc3)CCC2=O)cc1 (stereo not drawn) | inactive
30 | O=C(Nc1ccccc1)N[C@H]1C[C@H](C(=O)O)Nc2cc(Cl)cc(Cl)c21 | inactive
31 | COc1ccc(OC)c(NC(=O)C2CCCN(S(=O)(=O)c3ccc4c(c3)CCCC(=O)N4)C2)c1 (stereo not drawn) | inactive
32 | Cc1cccc(NC(=O)CN(c2ccc(C(C)C)cc2)S(=O)(=O)c2c(C)nn(C)c2C)c1C | inactive
33 | Cc1ccc(C)c(S(=O)(=O)n2nc(C)c(S(=O)(=O)N3CCC(C)CC3)c2C)c1 | inactive
34 | O=C(NCc1ccccc1)c1cccc(NC(=O)N2CCSc3ncccc32)c1 | inactive
35 | Cc1oc2ccc(O)c(CN3CCC(C)CC3)c2c1C(=O)Nc1ccccc1 | inactive
36 | Nc1ccc2c3c(cccc13)C(=O)NC2=O | inactive
37 | O=C(Cn1nc(Cc2cccnc2)c2ccccc2c1=O)N1CCN(c2ccccc2F)CC1 | inactive
38 | COc1ccc(-n2c(SCC(N)=O)nc3c(oc4ccccc43)c2=O)cc1 | inactive
39 | COc1ccc(CN(Cc2ccccc2)C(=O)c2ccc(O)cc2)cc1COc1ccc(NC(C)=O)cc1 | inactive
40 | C=C1CCN(C(CC(C)C)C(=O)NCc2cc(OC)c(OC)c(OC)c2)S(=O)(=O)c2ccccc21 (stereo not drawn) | inactive
41 | CCCNC(=O)C(CC)n1nc(CC)n2c(cc3oc(C)cc32)c1=O (stereo not drawn) | inactive
42 | CN(C)c1cc2c(Nc3ccc4c(cnn4Cc4ccccc4)c3)ncnc2cn1 | inactive
43 | O=C(COc1ccc(Cl)cc1)Nc1ccc(-c2nc3cc(Cl)ccc3o2)c(O)c1 | inactive
44 | Cc1ccccc1CSCCNC(=O)C1CCN(S(=O)(=O)Cc2ccccc2)CC1 | inactive
45 | CC(C)NC(=O)C1CCC(Cn2c(=O)c3sccc3n(Cc3ccc(F)cc3)c2=O)CC1 (stereo not drawn) | inactive
46 | S=C(Nc1ccc(Cl)cc1Cl)N1CCCC1 | inactive
47 | COc1ccc(-c2noc(CSc3nnc(-c4ccccc4)n3-c3ccc(F)cc3)n2)c(OC)c1 | inactive
48 | Cc1cccc(CCNC(=O)c2ccc3c(c2)nc2n3CCC(C)C2)c1 (stereo not drawn) | inactive
49 | O=C(NCCc1ccc(Cl)cc1)C1CCCN1C(=O)NCc1ccccc1 (stereo not drawn) | inactive
50 | CCN(CC)c1nc(C#N)nc(OC)n1 | inactive

Row | SMILES | Potency
51 | Oc1ccc(Br)cc1C1C=C(c2ccc3c(c2)OCO3)NC(c2ccc(Cl)cc2)N1 (stereo not drawn) | inactive
52 | Oc1cc2c(cc1O)CN(C(=S)NCCc1ccc(Cl)cc1)CCC2 | inactive and 16.8 µM (active)
53 | CCn1c2ccccc2c2cc(NC(=O)COc3ccc(C)cc3C)ccc21 | inactive
54 | Cc1ccc(/C(=C/CN2CCCC2)c2ccccn2)cc1 | inactive
55 | CCn1cc(C(=O)NCCc2ccccc2)c(=O)c2cc(S(=O)(=O)N3CCCCCC3)ccc21 | inactive
56 | COc1cccc(CN2CCc3nc(SCC(=O)Nc4ccccc4)[nH]c(=O)c3C2)c1 | inactive
57 | CCN(CC)CCNC(=O)CN1N=C(c2ccc(OC)cc2)CCC1=O | inactive
58 | Cc1ccc2ccc3c(c2n1)NS(=O)(=O)c1ccccc1-3 | inactive
59 | O=S(=O)(c1ccc2nc(NCc3ccccc3Cl)ccc2c1)N1CCCCC1 | inactive
60 | CCc1ccccc1NC(=O)N1CCC2(CC1)Oc1ccccc1C(=O)N2Cc1ccccc1F | inactive
61 | COc1ccccc1C(=O)NCCn1cc(SCc2ccccc2Cl)c2ccccc21 | inactive
62 | CCOC(=O)c1[nH]c(C)c(CCC(=O)NCc2ccccc2C)c1C | inactive
63 | CCOc1ccc(S(=O)(=O)c2cn(Cc3ccccc3)c3ccc(OCC)cc3c2=O)cc1 | inactive
64 | Cc1ccc(Cn2c(C)c3cnn(CC(=O)NCc4ccccc4)c(=O)c3c2C)cc1 | inactive
65 | OCCNc1ncnc2oc(-c3ccco3)c(-c3ccco3)c12 | inactive
66 | COc1ccc2c(C)c(CCC(=O)NCc3ccc(OC)c(OC)c3)c(=O)oc2c1 | inactive
67 | CCCN1CCC(=O)N(C(CSc2ccc(OC)cc2)Cc2ccccc2)CC1 (stereo not drawn) | inactive
68 | O=C(c1cccc(Br)c1)N1CCN(Cc2cc(=O)n3nc(-c4ccccc4)sc3n2)CC1 | inactive
69 | CCCc1nn2c(=O)cc(COC(=O)c3ccc(NC(=O)COc4ccc(F)cc4)cc3)nc2s1 | inactive
70 | CC(C)Sc1oc(-c2cccs2)nc1S(=O)(=O)c1ccc(Cl)cc1 | inactive
71 | COc1ccc(CCCOC(Cn2ccnc2)c2ccc(OC)cc2)cc1 (stereo not drawn) | inactive
72 | CC(C)(C)c1ccc(C(=O)N2CCC(c3nc(-c4ccc(S(=O)(=O)N5CCCC5)cc4)no3)CC2)cc1 | inactive
73 | Cc1ccc(SCC(=O)Nc2ccc3oc(-c4ccccc4C)nc3c2)cc1 | inactive
74 | COc1ccccc1-c1nnc(SCC(N)=O)o1 | inactive
75 | Cc1csc(-c2nc3ccccc3n2C)n1 | inactive

Row | SMILES | Potency
76 | CC(C)NC[C@H](O)c1ccc2ccccc2c1 | inactive
77 | OC[C@@H]1O[C@H](n2cnc3c(SCc4ccccc4)ncnc32)[C@H](O)[C@H]1O | inactive
78 | COc1ccc(-c2cccc(NS(=O)(=O)c3cc(C)c(OC)c(C)c3C)c2)nn1 | inactive
79 | COc1ccccc1N1CCN(C[C@@H]2CN3C(=O)N(C)c4ccccc4C3=N2)CC1 | inactive
80 | Cc1c(-c2nc(-c3ccc4c(c3)OCO4)no2)nnn1-c1ccc(Br)cc1F | inactive
81 | COc1ccc(OC)c(NC(=O)CSC2=Nc3ccccc3C3=NC(CC(=O)NCCc4ccccc4)C(=O)N23)c1 (stereo not drawn) | inactive
82 | O=C(c1ccc2c(c1)N(Cc1ccccc1)C(=O)c1ccccc1S2(=O)=O)N1CCC(Cc2ccccc2)CC1 | inactive
83 | COc1cc(OC)c2c(C)cc(=O)oc2c1C(CCN1CCCCC1)c1ccc(N(C)C)cc1 (stereo not drawn) | inactive
84 | COc1cc(CN(CC2CCCO2)C(=O)c2ccccc2F)cc(OC)c1OC (stereo not drawn) | inactive
85 | O=C(NCC(c1ccc(Cl)cc1)N1CCOCC1)c1ccccc1F (stereo not drawn) | inactive
86 | COc1ccc(-c2ccc(C3C4C=CCCC4(C)C(=O)N3Cc3ccccc3)c(F)c2)cc1OC (stereo not drawn) | inactive
87 | COC(=O)CCc1ccccc1S(=O)(=O)N(CCC(=O)OC)Cc1ccccc1 | inactive
88 | Cc1ccc(Nc2ccc3cc(S(=O)(=O)N4CCCCC4)ccc3n2)cc1F | inactive
89 | COCCNC(=O)c1cc(-c2cccc(Cl)c2)on1 | inactive
90 | O=C(O)c1ccc2c(c1)N(Cc1ccc(F)cc1)C(=O)c1ccccc1S2=O (stereo not drawn) | inactive
91 | CCN(CC)/[N+]([O-])=N/Oc1cc(O/[N+]([O-])=N/N2CCCC2CO)c([N+](=O)[O-])cc1[N+](=O)[O-] (stereo not drawn) | inactive
92 | CCOc1ccc(Nc2c(S(=O)(=O)c3ccccc3)cnc3ccccc23)cc1 | inactive
93 | Cc1ccc2oc3c(c(=O)c2c1)C(c1ccc(O)cc1)N(Cc1ccc2c(c1)OCO2)C3=O (stereo not drawn) | inactive
94 | CCCCCCCCCCCC(=O)O | inactive
95 | Cc1nn(C(C)C(=O)Nc2ccc(C(C)C)cc2)c(=O)c2c1sc1ccccc12 (stereo not drawn) | inactive
96 | O=[N+]([O-])c1ccc(S(=O)(=O)N2CCN(c3nc(-c4ccccc4)nc4ccccc34)CC2)cc1 | inactive
97 | Cc1ccc(-c2nn(CC(C)(C)C)c3ncnc(N)c23)cc1 | inactive
98 | COC(=O)c1ccccc1NC(=O)Cn1c(=O)n(-c2cccc(C(F)(F)F)c2)c(=O)c2c(C)c(C)sc21 | inactive
